SMILES strings stand for the structures. Results filed as inconclusive are left out. A number with no mark means an inactive call. Calls come from the whole dose curve; as a rule, active = well fitted inhibition curve with a large enough effect; inconclusive = small, poorly fitted or top-dose-only effect; inactive = flat fitted curve, though single readings scatter.
% is set by controls: 0 for no effect and ±100 for the full control effect.

Sequence of Calcium and integrin-binding protein 1 (Homo sapiens) (Q99828 whole entry, looked up): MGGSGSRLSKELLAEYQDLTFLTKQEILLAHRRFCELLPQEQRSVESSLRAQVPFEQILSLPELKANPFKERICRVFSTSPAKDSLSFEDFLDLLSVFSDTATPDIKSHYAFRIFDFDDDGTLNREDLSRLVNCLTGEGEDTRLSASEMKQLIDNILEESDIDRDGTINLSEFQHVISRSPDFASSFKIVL

This experiment concerns the target Calcium and integrin-binding protein 1 (Homo sapiens) (UniProt Q99828). In words: Primary qHTS for Identification of Calcium Integrin Binding Protein 1 (CIB1) Competitor (AID 1508620). Note: top concentration of the series differs between compounds. The settings on record: CIB1-GST / FITC-alphaIIb peptide fluorescence polarization; series mostly up to 114 µM; activity change, negative = inhibition: at the top concentration. A digest of the protocol:
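Fluorescence polarization competition: GST-tagged CIB1 (1 uM final) preincubated with compound 15 min at room temperature, then FITC-labelled alphaIIb peptide (100 nM final) added. After 15 min at room temperature, polarization read at Ex 480/Em 540.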
In general terms: In qHTS, concentration-response curves come from the screen itself.
In the case of `c1ccc2[nH]c(-c3ccc(NCc4ccc5c(c4)OCCO5)cc3)nc2c1`, the “activity change, negative = inhibition” value was 3.15%.
In the case of `NC(=O)c1cccc(-c2noc(-c3ccccc3C(F)(F)F)n2)c1` it was -2.25%; in that of `COc1cccc(NC(=S)N2CCN(c3cccc(Cl)c3Cl)CC2)n1`, 9.58%; in that of `O=C(Nc1ncc(Cc2ccc(C(F)(F)F)cc2)s1)c1cnc(-c2ccccc2)s1`, 7.75%.
As to `Cc1ccc(NS(=O)(=O)c2ccc(-c3ccccc3)cc2)cc1C`, the “activity change, negative = inhibition” value was 4.33%.
For the compound `Oc1cccc2cc(Nc3ccccc3)cnc12`, the “activity change, negative = inhibition” value is -22.5%.
As for `CCn1cnc2c(NCCc3cccnc3)nc(C#N)nc21`, the “activity change, negative = inhibition” value is 6.06%.
On to `O=C1CCCC2=C1C(c1[nH]ncc1Cl)NC(=NCc1ccco1)N2` (stereo not drawn), for which the “activity change, negative = inhibition” value is 1.93%.
In the case of `O=[S+]([O-])(Nc1ccccc1)c1ccc(NCc2ccc(Cl)cc2O)cc1` it was 1.97%; in that of `Fc1ccc(-c2ccc(Nc3nc(-c4ccncc4)nc4ccccc34)cc2F)c(Cl)c1`, 4.46%.
On to `CC(=O)Nc1sc2c(c1-c1ccc(N(C)C)cc1)CCNC2`, for which the “activity change, negative = inhibition” value was -29.3%.
On to `COc1ccc(Cn2ncc3c4sc(C)cc4n(C)c3c2=O)cc1F`, for which the “activity change, negative = inhibition” value is -0.808%.
As for `N#Cc1c(-c2ccc(C(=O)c3ccc(O)cc3)cc2)no[n+]1[O-]`, the “activity change, negative = inhibition” value was -6.28%.
In the case of `FC(F)(F)c1ccccc1-c1nc(NCc2ccccc2)c2ccccc2n1` it was 1.56%.
In the case of `Cc1nnc(-c2cnn(C)c2N)n1CCc1cccs1` it was -7.12%; in that of `O=C1CCCC2=C1C(c1cccnc1)N=C(Nc1nc3ccccc3o1)N2` (stereo not drawn), -14.6%; in that of `Cc1cc2c(s1)c1cnn(Cc3cccc([N+](=O)[O-])c3)c(=O)c1n2C`, 2.52%.
In the case of `O=C(OCC#CCSc1nnc(-c2cccc3ccccc23)o1)c1ccsc1` it was 1.84%.

(Values after PubChem BioAssay (NCATS).)
